Screening results deposited in PubChem by several laboratories.
The list is not random: actives were taken first. Their share in the collection is about 1.2%.
JMJD2C inh: blocks human GASC-1 demethylase activity; GST-JMJD2C(1-420) H3K9me3 demethylation, DELFIA europium; inhibition, % at 2.35 µM; actives 0.069% (n = 330,000); AID 2099;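 active means more than half of a compound's replicate wells show inhibition beyond 50%, single wells judged on their own value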;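 further: signal counts dimethyl H3K9 product captured on neutravidin plate; 0% = median of DMSO wells and 100% = 0.3 times that DMSO median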
GPR7 antag: human neuropeptides B/W receptor 1 antagonism. actives 1.1% (n = 290,000). GPR7-expressing cells, fluorescence antagonist assay. P48145. inhibition, % at 4.4 µM; in the data active means inhibition above about 16%, passing the limit was not always enough;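 further: cells stimulated with the agonist NPW; 0% = agonist with vehicle and 100% = vehicle without agonist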
Target sequence (P48145 whole entry, looked up): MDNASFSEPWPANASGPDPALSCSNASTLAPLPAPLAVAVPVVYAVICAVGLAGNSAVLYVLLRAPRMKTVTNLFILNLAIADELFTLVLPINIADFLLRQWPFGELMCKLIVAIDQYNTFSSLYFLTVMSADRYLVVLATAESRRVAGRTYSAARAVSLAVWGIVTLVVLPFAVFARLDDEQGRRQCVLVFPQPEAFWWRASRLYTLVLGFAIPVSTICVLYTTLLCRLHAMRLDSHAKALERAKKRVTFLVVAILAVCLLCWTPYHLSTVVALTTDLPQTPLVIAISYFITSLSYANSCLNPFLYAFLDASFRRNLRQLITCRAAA
VLA-4 inh: inhibition in a human VLA-4 binding assay. inhibition, % (about 7 µM as worked out from the volumes in the protocol). VLA-4 expressing cells, ligand binding flow cytometry. P13612. actives 0.2% (n = 330,000); in the data active means inhibition above about 50%
p-CIP stab down: compounds decreasing mouse p/CIP protein stability; decrease of EGFP signal, % at 10 µM; F442A p/CIP-EGFP cells, EGFP fluorescence, 16 h; actives 0.01% (n = 290,000); Q05BA5;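 active means EGFP signal decrease of at least 30% at 10 µM or well 3 SD below plate mean, unless failing retest; inactive means the rest, including hits failing retest or dose response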
GPR7 antag conf: confirmation of human GPR7 antagonists. shares compounds with GPR7 antag. GPR7-expressing cells, calcium fluorescence antagonist mode. inhibition, % at 4.4 µM. actives 52% (n = 2,400); in the data active means inhibition above about 24%;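 further: stimulated with the GPR7 agonist NPW; 0% = agonist plus vehicle and 100% = vehicle alone without agonist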
MCHR1 antagonist: MCHR1 (human) antagonism in GPR7 counter-screen; shares compounds with GPR7 antag; MCHR1-expressing cells, fluorescence antagonist assay; inhibition, % at 4.4 µM; actives 62% (n = 2,400); in the data active means inhibition above about 22%;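 further: 0% = vehicle with agonist and 100% = vehicle without agonist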
* = called active by the depositor; · = no result shown.

SMILES	JMJD2C inh	GPR7 antag	VLA-4 inh	p-CIP stab down	GPR7 antag conf	MCHR1 antagonist
CCNC(=O)NC(=O)COC(=O)C1CSC2(C)CCC(=O)N12 (stereo not drawn)	0	-14	-9	-5	·	·
CC1CC(C)CN(CCCNC(=O)C2CCCN(c3ncnc4c3nc3n4CCCCC3)C2)C1 (stereo not drawn)	-29	28*	7	5	-8	10
CC(=O)c1cn(CCOc2cc(C)ccc2C)c2ccccc12	-3	29*	13	-26	47*	68*
Cc1cc(C)c(S(=O)(=O)Nc2ccc(C(N)=O)cc2)c(C)c1	29	-4	12	-16	·	·
O=C(COc1ccc(Cl)cc1)NCCNc1ccc([N+](=O)[O-])cc1	-19	52*	11	4	49*	51*
COc1ccc(S(=O)(=O)Nc2noc3ccccc23)cc1OC	3	-4	10	-2	·	·
COC(=O)c1cccc(NC(=O)c2cnccn2)c1	10	24*	-5	2	8	1
CCN(CC)S(=O)(=O)c1ccc(NC(=O)Nc2cccc(C(F)(F)F)c2)cc1	6	27*	6	-1	41*	57*
CC1CCCCN1C(=O)Cn1c(=O)oc2ccccc21 (stereo not drawn)	-32	-10	-5	·	·	·
CCC(=O)Nc1ccccc1C(=O)OCC(=O)c1ccccc1	-5	-8	-5	6	·	·
Cc1ccccc1C(=O)Nc1ccnn1C1CCN(C(=O)c2cnsn2)CC1	3	-7	7	4	·	·
O=C(C(Cl)Cl)N1CCN(Cc2ccc3c(c2)OCO3)CC1	9	-15	4	-12	·	·
COc1cccc(-c2ncc3ccccc3c2COC(=O)c2ccco2)c1	-3	·	7	·	·	·
CCOC(=O)/C(=C/C=C1\Sc2cc(C)c(C)cc2N1CC)C(C)=O	-10	24*	·	-733	38*	76*
CCc1ccccc1NC(=O)CSc1nc2ccccc2nc1N1CCOCC1	-1	26*	-4	1	34*	31*
COC(=O)C1=C(C)N(Cc2ccccc2)C(=NCC(C)C)N[C@H]1c1ccccc1	3	47*	-16	-10	50*	40*
Cc1cccc(C)c1-n1c(SCC(=O)N2CC(=O)Nc3ccccc32)nc2ccccc2c1=O	4	16	11	-4	·	·
COc1ccc(C)cc1NC(=O)C1CCN(S(=O)(=O)c2ccc3c(c2)C(C)(C)C(=O)N3C)CC1	-13	-10	0	-7	·	·
CCC(=O)NC(=S)Nc1ccccc1OC	-8	8	-2	4	·	·
CCN1C(=NCc2cccc(Cl)c2)N[C@@H](c2cccc(F)c2)C(C(=O)OC)=C1C	-2	33*	27	-10	58*	30*
CC(C)N(c1ccccc1)c1ccc(NC(=O)COC(=O)CCN2C(=O)c3cccc([N+](=O)[O-])c3C2=O)cc1	12	29*	22	-1	74*	60*
CCCCN(C)CC(O)Cn1cc(/C=C/C(=O)c2ccc(C)cc2)c2ccccc21 (stereo not drawn)	14	37*	31	5	37*	36*
CC[C@H](C)NC(=O)c1ccc(Cn2c(=S)[nH]c3c([nH]c4ccc(OC)cc43)c2=O)cc1	-5	-4	3	-1	·	·
O=C(CCN(CCO)Cc1ccccc1)Nc1ccc(Br)cc1	7	24*	4	1	24*	7
CCN(CC)S(=O)(=O)c1cc(C(=O)OC)ccc1Cl	14	37*	8	-17	-1	-4
SMILES	JMJD2C inh	GPR7 antag	VLA-4 inh	p-CIP stab down	GPR7 antag conf	MCHR1 antagonist
c1ccc2c(-c3[nH]ncc3CNCCCn3ncc4ccccc43)cccc2c1	4	22*	-6	-4	27*	52*
Cc1cccc(C(=O)NC2CCN(CC(=O)Nc3ccccc3Cl)CC2)c1	-4	-8	7	-8	·	·
C(=C\n1nnc2ccccc21)/c1ccc[nH]1	11	·	-59	·	·	·
COC(=O)C(NC(=O)c1ccccc1C)(Nc1ncc(S(=O)(=O)c2ccc([N+](=O)[O-])cc2)s1)C(F)(F)F (stereo not drawn)	19	35*	9	-11	41*	37*
Cc1cc(C)c(S(=O)(=O)NC2CC(C)(C)NC(C)(C)C2)cc1C	0	101*	19	-14	-4	2
CC1CCC(C(C)C)C(OC(=O)C[n+]2cc(-c3ccc(Cl)cc3)n3c2CCC3)C1 (stereo not drawn)	-2	28*	3	-28	38*	51*
CCn1c(SCC(=O)N2CCOCC2)nnc1C(C)NC(=O)c1ccccc1 (stereo not drawn)	·	-9	6	-6	·	·
CC(C)n1cc(CN2CCCC(C(=O)Nc3cccc(-c4cc5ccccc5[nH]4)c3)C2)cn1 (stereo not drawn)	14	27*	16	2	42*	56*
Cc1ccc(-c2nnc(SCC(=O)N/N=C/c3ccc(C)s3)n2-c2ccc(C)cc2)cc1	-4	-4	-3	0	·	·
Cc1cc(C)cc(NC(=O)NCc2c(-c3ccccc3)noc2C)c1	-1	-1	8	-6	·	·
CC(Cl)C(=O)Nc1cc(C(F)(F)F)ccc1N1CCOCC1 (stereo not drawn)	20	-13	15	-2	·	·
CN(C)CCCN(C(=O)c1ccc(S(=O)(=O)N2CCc3ccccc3C2)cc1)c1nc2ccc(F)cc2s1	-14	46*	-13	3	76*	63*
O=C(NC1CCCc2ccccc21)c1cccc(S(=O)(=O)N2CCN(c3ccccc3)CC2)c1 (stereo not drawn)	8	45*	19	-11	62*	43*
Cc1ccccc1NC(=O)c1cccc(C(=O)Nc2ccccc2C)n1	-14	33*	2	-4	11	37*
O=C(Cc1noc2ccccc12)Nc1ccccn1	-2	-13	-18	-2	·	·
O=C(C[n+]1cc(-c2ccc(Cl)cc2)n2c1CCC2)N1c2ccccc2Sc2ccccc21	9	-7	12	0	·	·
COc1cc(OC)c(CN2CCN(c3ccc(F)cc3)CC2)cc1Br	3	22*	21	-6	17	18
CC(C)CCN(C(=O)c1ccccn1)c1c(N)n(Cc2ccccc2)c(=O)[nH]c1=O	3	·	-4	·	·	·
O=C(NC1CCCC1)C(c1ccsc1)N(Cc1ccco1)C(=O)Cc1cccs1 (stereo not drawn)	11	44*	12	-5	43*	31*
C/C(N)=C(/C#N)C(=O)CSc1nnnn1-c1ccccc1	1	-10	0	7	·	·
CCOC(=O)c1ccc([N+](=O)[O-])c(CS(=O)(=O)c2ccc(Cl)cc2)c1	-6	22	13	-14	·	·
CCS(=O)(=O)c1ncc(Cl)c(C(=O)Nc2ccc(S(=O)(=O)N(C)c3ccccc3)cc2)n1	19	61*	-7	-21	96*	98*
O=C(NCCc1c[nH]c2ccccc12)c1ccc2[nH]c(=O)c(=O)[nH]c2c1	0	40*	14	-3	-23	12
